From PubChem BioAssay (EPA / NIEHS)
The source made the active and inactive calls. The calls were made as follows: active = hit-call score of the fitted dose curve at least 0.9, where 1 is the maximum; inactive = score below 0.9.

Read-out: Glutathione S-transferase M3 (GSTM3), GSTM3 (gene 2947)
Assay: LTEA_HepaRG_GSTM3: Life Technologies and Expression Analysis (LTEA) Assay for Glutathione S-transferase M3 (GSTM3) using HepaRG (AID 2283501)
Settings: mRNA level, 48 h; actives raise or lower the signal
Method: LTEA_HepaRG is a cell based, multiplexed-readout assay that uses HepaRG, a human liver cell line, with measurements taken at 48 hours after chemical dosing on a 96-well plate.LTEA_HepaRG_GSTM3 is one of 102 assay component(s) measured in the LTEA HepaRG cell culture assay. It is a marker of Oxidative Stress.Data from the assay component LTEA_HepaRG_GSTM3 was analyzed into 1 endpoint. This assay endpoint, LTEA_HepaRG_GSTM3, was analyzed with bidirectional fitting relative to DMSO as the negative control and baseline of activity. Using a type of inducible reporter, measures of mRNA induction for gain or loss-of-signal activity can be used to understand regulation of transcription factor activity. To generalize the intended target to other relatable targets, this assay endpoint is annotated to the transferase intended target family, where the subfamily is alkyl and aryl transferase.
A total of 1060 chemcials from the ToxCast library were tested in eight-point concentration-response experiments. Cell culture and cytotoxicity assays were conducted at Thermo Fisher Scientific's Custom Services facility (Madison, WI). A single lot of human HepaRG cells (Thermo Fisher Scientific, Frederick, MD) was used for the cell culture experiments. 96-well format collagen type I coated plates of human HepaRG cells were prepared using established methods. Briefly, cryopreserved HepaRG cells were thawed, plated at a density of approximately 100,000 cells/well in HepaRG Thaw, Plate, and General Purpose media (HPRG770, Thermo Fisher Scientific), and incubated for 48 hours. 0.5% DMSO was selected as vehicle control to balance the requisite need of DMSO in HepaRG cultures to maintain differentiation (for example, baseline metabolism, proportions of hepatocytes vs. cholangiocytes), while enabling further hepatic receptor pathway activation (for example, PXR and CAR) in response to chemical exposure. 48 hours after plating, the culture medium was replaced with HepaRG Serum-Free Incudtion Media. Cells were exposed to each test chemical in duplicate and maintained in CO2 incubators for another 48 hours. Chemical plates were thawed to room temperature and 200x concentrations of treatment groups were prepared. 8-point conentration-reponse curves were made with the highest exposure at 100 uM, followed by half-log dilutions, all in 0.5% DMSO. Each test plate contained variouse controls, induction positive controls (1mM phenobarbital), cytotoxicity positive controls ([…] aflatoxin B1), vehicle controls (0.5% DMSO), and total lysis controls (0.5% DMSO). Cell morphology images were taken using an Essen IncuCyte FLR automated microscope, with six 96-well plates imaged in about 24 minutes. Images were captured and exported and JPEG files. Spent culture media was transfered to black-well plates for the LDH assay, and remaining media was sorted at -80 C for later use. Cells were treated with RLT buffer and frozen until shipped for gene expression analysis. Total RNA was isolated from the cell suspension in 75 uL of Buffer RLT (Qiagen, Germantown, MD 20874) by Quintiles/Expression Analysis (Durham, NC) using a custom isolation procedure. Total RNA from each plate well was transferred to a preamplification plate. Fluidigm's 96.96 Dynamic ArrayTM (Fluidigm, Amsterdam, the Netherlands) technology was used for gene expression analyses by quantitative reverse transcription polymerase chain reaction (qRT-PCR, performed by Quintiles/Expression Analysis, Durham, NC)89. Standard TaqManTM Assays (Applied Biosystems/ThermoFisher Scientific, Foster City, CA) were used to assess the expression of 93 genes selected based on their selectivity and sensitivity to important hepatic receptors known to be modulated by environmental chemicals; importance in human hepatocyte functionality; and hepatotoxicity. […]

Row | SMILES | outcome | AC50
1 | CCOP(=S)(OCC)SCCSCC | inactive | –
2 | CCOP(=S)(OCC)Oc1ccc([N+](=O)[O-])cc1 | inactive | –
3 | CCCCOC(=O)[C@@H](C)Oc1ccc(Oc2ccc(C#N)cc2F)cc1 | inactive | –
4 | CCCSP(=O)(OCC)SCCC | inactive | –
5 | CC(C1CC1)C(O)(Cn1cncn1)c1ccc(Cl)cc1 (stereo not given) | inactive | –
6 | COP(=O)(NC(C)=O)SC (stereo not given) | inactive | –
7 | CC(C)[C@H](C(=O)O[C@H](C#N)c1cccc(Oc2ccccc2)c1)c1ccc(Cl)cc1 | inactive | –
8 | CSC1=N[C@@](C)(c2ccccc2)C(=O)N1Nc1ccccc1 | – | 76.6 µM (active)
9 | CC1(C(=O)Nc2ccc(O)c(Cl)c2Cl)CCCCC1 | inactive | –
10 | COP(=O)(OC)C(O)C(Cl)(Cl)Cl (stereo not given) | inactive | –
11 | CCCCOC(=O)c1ccccc1C(=O)O | inactive | –
12 | CCOP(=S)(OCC)OC(Cl)C(Cl)(Cl)Cl (stereo not given) | inactive | –
13 | CCc1cccc(C)c1N(C(=O)CCl)C(C)COC (stereo not given) | inactive | –
14 | CN1COCN(Cc2cnc(Cl)s2)C1=N[N+](=O)[O-] | inactive | –
15 | CCNc1nc(Cl)nc(NC(C)(C)C#N)n1 | inactive | –
16 | CNC(=O)Oc1cccc2c1OC(C)(C)O2 | inactive | –
17 | CCc1cccc(CC)c1N(COC)C(=O)CCl | inactive | –
18 | CSc1nc(NC(C)C)nc(NC(C)C)n1 | inactive | –
19 | CCOP(=O)(OCC)Oc1cc(C)nc(C(C)C)n1 | inactive | –
20 | C[N+]1(C)CCCCC1 | inactive | –

Row | SMILES | outcome | AC50
21 | C#CC(C)(C)NC(=O)c1cc(Cl)cc(Cl)c1 | inactive | –
22 | CC(Oc1cccc(Cl)c1)C(=O)O (stereo not given) | inactive | –
23 | CC1=NNC(=O)N(/N=C/c2cccnc2)C1 | inactive | –
24 | CC(C)N(C(=O)SCC(Cl)=C(Cl)Cl)C(C)C | inactive | –
25 | CCOP(=S)(OCC)Oc1ccc2c(C)c(Cl)c(=O)oc2c1 | inactive | –
26 | CN(C)C(=O)Nc1cccc(C(F)(F)F)c1 | inactive | –
27 | CCOC(=O)COc1cc(-c2nn(C)c(OC(F)F)c2Cl)c(F)cc1Cl | inactive | –
28 | O=c1ccc(=O)[nH][nH]1 | inactive | –
29 | CCc1cnc(C2=NC(C)(C(C)C)C(=O)N2)c(C(=O)O)c1 (stereo not given) | inactive | –
30 | CC(C)=CC1C(C(=O)OCN2C(=O)C3=C(CCCC3)C2=O)C1(C)C (stereo not given) | inactive | –
31 | CN(C)[C@@H]1C(=O)C(C(N)=O)=C(O)[C@@]2(O)C(=O)C3=C(O)c4c(O)cccc4[C@@](C)(O)[C@H]3[C@H](O)[C@@H]12 | inactive | –
32 | Cc1ccn2nc(S(=O)(=O)Nc3c(F)cccc3F)nc2n1 | inactive | –
33 | Nc1nc(N)nc(NC2CC2)n1 | inactive | –
34 | CCC(=NOC/C=C/Cl)C1=C(O)CC(C2CCOCC2)CC1=O (stereo not given) | inactive | –
35 | CCOP(=S)(Oc1cnc(C(C)(C)C)nc1)OC(C)C (stereo not given) | inactive | –
36 | Nc1c(Cl)cc([N+](=O)[O-])cc1Cl | – | 50 µM (active)
37 | CNC(=O)ON=C(SC)C(=O)N(C)C | inactive | –
38 | CCC(CC)Nc1c([N+](=O)[O-])cc(C)c(C)c1[N+](=O)[O-] | inactive | –
39 | CCCCSP(=O)(SCCCC)SCCCC | inactive | –
40 | CON=C(C(=O)OC)c1ccccc1CON=C(C)c1cccc(C(F)(F)F)c1 | inactive | –
